Laboratory results published in PubChem BioAssay.
Unmarked numbers belong to inactive results.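 The calls were made as follows, unless noted: active = viability at or below 10% of carrier control in both of two separate runs; inconclusive = viability at or below 10% in only one of the two runs; inactive = the rest.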 Square brackets hold non-standard residues; d marks the D form. Peptide text beside a SMILES is read from it. * marks the point of attachment. ξ: configuration not given here. Cbz = O=C(OCc1ccccc1)*; ξK = NCCCCC(N)C(=O)O

Target: Receptor tyrosine-protein kinase erbB-2 (Homo sapiens) (UniProt P04626)
Sequence (P04626 whole entry, looked up): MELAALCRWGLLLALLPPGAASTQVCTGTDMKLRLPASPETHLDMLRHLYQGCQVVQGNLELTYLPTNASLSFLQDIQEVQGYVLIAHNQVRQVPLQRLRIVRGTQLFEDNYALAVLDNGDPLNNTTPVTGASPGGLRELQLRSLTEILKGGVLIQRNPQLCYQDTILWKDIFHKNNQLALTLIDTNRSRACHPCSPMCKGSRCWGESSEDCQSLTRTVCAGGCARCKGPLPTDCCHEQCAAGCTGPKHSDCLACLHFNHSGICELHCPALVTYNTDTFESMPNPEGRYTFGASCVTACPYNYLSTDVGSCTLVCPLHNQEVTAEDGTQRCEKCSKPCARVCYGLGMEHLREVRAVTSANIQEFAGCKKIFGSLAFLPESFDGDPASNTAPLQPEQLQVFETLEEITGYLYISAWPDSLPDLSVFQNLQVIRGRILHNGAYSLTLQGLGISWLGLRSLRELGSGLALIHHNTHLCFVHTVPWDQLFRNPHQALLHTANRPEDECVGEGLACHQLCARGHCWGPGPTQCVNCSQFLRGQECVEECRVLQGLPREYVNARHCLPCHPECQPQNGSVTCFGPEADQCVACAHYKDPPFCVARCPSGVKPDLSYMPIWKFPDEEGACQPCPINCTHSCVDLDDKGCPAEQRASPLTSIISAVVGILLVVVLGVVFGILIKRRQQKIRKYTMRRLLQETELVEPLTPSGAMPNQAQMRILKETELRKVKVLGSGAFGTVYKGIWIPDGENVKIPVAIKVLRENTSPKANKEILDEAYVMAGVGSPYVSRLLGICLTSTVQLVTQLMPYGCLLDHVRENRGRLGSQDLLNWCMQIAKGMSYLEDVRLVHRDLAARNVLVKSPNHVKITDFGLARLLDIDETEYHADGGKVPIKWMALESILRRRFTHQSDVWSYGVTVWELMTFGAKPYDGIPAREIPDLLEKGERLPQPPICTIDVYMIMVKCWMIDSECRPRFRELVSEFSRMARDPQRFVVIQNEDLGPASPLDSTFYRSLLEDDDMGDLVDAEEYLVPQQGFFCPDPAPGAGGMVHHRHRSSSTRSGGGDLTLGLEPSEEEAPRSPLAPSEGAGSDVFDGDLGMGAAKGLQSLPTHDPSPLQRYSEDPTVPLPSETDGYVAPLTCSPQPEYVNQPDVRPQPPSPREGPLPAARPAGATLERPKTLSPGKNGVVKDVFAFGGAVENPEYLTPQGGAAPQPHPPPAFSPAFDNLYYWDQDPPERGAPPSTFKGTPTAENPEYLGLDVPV
Experiment: Her2 expression decrease, cell viability multiplex – SKBR3 breast tumor cells, AlphaScreen, ATP viability, primary screen (AID 461;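 active = Her2 level under about 52% in both replicate screens, with viability over 70% of control, limit read from the data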;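 also: lower value means less Her2 protein in the cells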)
Conditions: 18-24 h, at 10 µM, hits give low values
In the case of `COC(=O)c1ccccc1NC(=O)CSc1nc2c(c(=O)n(C)c(=O)n2C)n1C`, the Her2 level is reported as 124%.
`CCCCOc1cccc(NC(=O)CSc2nccn2C)c1` gave a Her2 level of 81.5%.
Work on `Cc1ccc(Nc2cc(-n3nc(C)cc3C)ncn2)cc1` yielded a Her2 level of 97%.
`COc1ccc(-n2c(SCC#N)nc3ccccc3c2=O)cc1` gave a Her2 level of 106%.
In the case of `COc1cc2c(C)nc(C)c(C#N)c2cc1OC`, the Her2 level is reported as 93.5%.
Work on `CC1=C(C(=O)OCc2ccccc2)C(c2ccc(C)o2)C2=C(CCCC2=O)N1` (stereo not given) yielded a Her2 level of 88%.
`C=CCNC(=O)c1cc(-c2ccccc2O)on1` gave a Her2 level of 82.5%.
With `Cc1cc(NC(=O)CSc2nc3ccsc3c(=O)n2NC(=O)c2ccccc2)no1` the Her2 level was 100%.
For `O=C(NCc1ccco1)c1cnn2c(C(F)(F)F)cc(-c3ccco3)nc12`, the Her2 level was 74.5%.
With `Cc1ccc(-c2nnc3ccc(SCC(=O)NCc4ccco4)nn23)cc1` the Her2 level was 87.5%.
`CCCc1cc(C(N)=O)c(NC(=O)c2ccco2)s1` gave a Her2 level of 73.5%.
`COc1ccc(CCNC(=O)c2ccncc2)cc1OC` gave a Her2 level of 110%.
In the case of `CCOC(=O)c1nnc(-c2ccccc2)o1`, the Her2 level is reported as 87.5%.
In the case of `Cc1ccc(S(=O)(=O)N2CCCC(C(=O)NC3=NCCS3)C2)cc1` (stereo not given), the Her2 level is reported as 78.5%.
Work on `O=C1CCCC2=C1C(c1ccsc1)CC(=O)N2c1ccccc1` (stereo not given) yielded a Her2 level of 96%.
`Cc1csc2nc(CSc3nc4ccccc4o3)c(Br)n12` showed a Her2 level of 60%.
In the case of `CC(NC(=O)c1ccccc1NC(=O)c1ccco1)C(=O)O` (stereo not given), the Her2 level is reported as 68%.
`CCC(=O)Nc1cc2nn(-c3ccccc3)nc2cc1Cl` showed a Her2 level of 90.5%.
In the case of `O=C(NC1CCCCC1)n1c(=O)oc2ccc(Cl)cc21`, the Her2 level is reported as 92%.
In the case of `COc1ccc(OC)c(-c2nnc(SCC(=O)NC3CCCCC3)o2)c1`, the Her2 level is reported as 99.5%.
`O=C(O)CCCc1nc(-c2ccccc2)no1` showed a Her2 level of 87.5%.
Work on `COCCn1c(SCC(=O)Nc2cccc(OC)c2)nnc1-c1ccc(Cl)cc1` yielded a Her2 level of 71.5%.
Molecule `CCN1C(=O)Cc2cc(S(=O)(=O)N3CCOCC3)ccc21` has a Her2 level of 110%.
In the case of `O=C(Nc1cc(Cl)ccc1Cl)c1noc2c1CCCC2`, the Her2 level is reported as 90.5%.
In the case of `CCCCn1c(SCC(=O)Nc2ccc(OC)cc2)nc2ccc(N3CCOCC3)cc2c1=O`, the Her2 level is reported as 86%.
For `Cc1ccc(C(=O)N2CCN(C(=O)c3ccc(C)c(C)c3)C(C)C2)cc1C` (stereo not given), the Her2 level was 81%.
`COc1ccc(C2CC(c3ccccc3)Nc3nc(NC(=O)c4cccs4)nn32)cc1` (stereo not given) showed a Her2 level of 94.5%.
For `CC1(CC(=O)O)C(=O)N=C2C=CC=CN21` (stereo not given), the Her2 level was 87.5%.
For `COC(=O)C(CCCCNC(=O)OCc1ccccc1)NC(=O)CN` (stereo not given) (H-Gly-[ξK](Cbz)-OMe), the Her2 level was 92.5%.
In the case of `Fc1ccc(C(c2nnnn2Cc2ccco2)N2CCN(C3CCCCC3)CC2)cc1` (stereo not given), the Her2 level is reported as 86.5%.
`COc1ccccc1-c1cn[nH]c(=S)n1` gave a Her2 level of 108%.
`CCOC(=O)C1CCCN(C(=O)c2ccc(CS(=O)(=O)Cc3ccccc3C)o2)C1` (stereo not given) gave a Her2 level of 97.5%.
For `O=c1c2[nH]c3ccccc3c2ncn1CCCn1ccnc1`, the Her2 level was 77.5%.
In the case of `COc1ccc(S(=O)(=O)N2CCN(C3CCCCCCC3)CC2)cc1`, the Her2 level is reported as 89.5%.
Molecule `O=C(CCn1c(=S)[nH]c2ccccc2c1=O)NCC1CCCO1` (stereo not given) has a Her2 level of 100%.
For `CCC(=O)Nc1ccc(NC(=O)c2cccc(OC)c2)nc1`, the Her2 level was 92.5%.
Work on `CN(Cc1ccccc1)C(=O)c1ccc2c(c1)OCO2` yielded a Her2 level of 97%.
`O=C(O)CC1SC(=Nc2cccc(C(F)(F)F)c2)NC1=O` (stereo not given) gave a Her2 level of 94.5%.
Work on `CCOC(=O)C1=C(C)N=c2s/c(=C\c3cccn3C)c(=O)n2C1c1cccc(OC)c1OC` (stereo not given) yielded a Her2 level of 87%.
For `CC(=O)c1cccc(NC(=O)N2CCCc3ccccc32)c1`, the Her2 level was 104%.

Test system: not listed separately
Experiment: reduced viability of SK-BR-3 breast cancer cells – cell-based, 24 h, human, pilot screen (AID 572);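 also: compound exposure lasted between 18 and 24 h rather than exactly 24 h; 100% = carrier-treated control wells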
Conditions: SK-BR-3 viability, CellTiter-Glo luminescence, at 10 µM, hits give low values
In the case of `COC(=O)c1ccccc1NC(=O)CSc1nc2c(c(=O)n(C)c(=O)n2C)n1C`, the viability is reported as 86%.
`CCCCOc1cccc(NC(=O)CSc2nccn2C)c1` gave a viability of 107%.
`Cc1ccc(Nc2cc(-n3nc(C)cc3C)ncn2)cc1` gave a viability of 96.5%.
With `COc1ccc(-n2c(SCC#N)nc3ccccc3c2=O)cc1` the viability was 77%.
`COc1cc2c(C)nc(C)c(C#N)c2cc1OC` gave a viability of 111%.
Molecule `CC1=C(C(=O)OCc2ccccc2)C(c2ccc(C)o2)C2=C(CCCC2=O)N1` (stereo not given) has a viability of 72%.
With `C=CCNC(=O)c1cc(-c2ccccc2O)on1` the viability was 97%.
`Cc1cc(NC(=O)CSc2nc3ccsc3c(=O)n2NC(=O)c2ccccc2)no1` showed a viability of 94.5%.
In the case of `O=C(NCc1ccco1)c1cnn2c(C(F)(F)F)cc(-c3ccco3)nc12`, the viability is reported as 86.5%.
Molecule `Cc1ccc(-c2nnc3ccc(SCC(=O)NCc4ccco4)nn23)cc1` has a viability of 100%.
Molecule `CCCc1cc(C(N)=O)c(NC(=O)c2ccco2)s1` has a viability of 102%.
With `COc1ccc(CCNC(=O)c2ccncc2)cc1OC` the viability was 107%.
Molecule `CCOC(=O)c1nnc(-c2ccccc2)o1` has a viability of 101%.
With `Cc1ccc(S(=O)(=O)N2CCCC(C(=O)NC3=NCCS3)C2)cc1` (stereo not given) the viability was 97.5%.
In the case of `O=C1CCCC2=C1C(c1ccsc1)CC(=O)N2c1ccccc1` (stereo not given), the viability is reported as 90.5%.
Molecule `Cc1csc2nc(CSc3nc4ccccc4o3)c(Br)n12` has a viability of 84.5%.
Molecule `CC(NC(=O)c1ccccc1NC(=O)c1ccco1)C(=O)O` (stereo not given) has a viability of 106%.
Work on `CCC(=O)Nc1cc2nn(-c3ccccc3)nc2cc1Cl` yielded a viability of 91%.
Work on `O=C(NC1CCCCC1)n1c(=O)oc2ccc(Cl)cc21` yielded a viability of 118%.
For `COc1ccc(OC)c(-c2nnc(SCC(=O)NC3CCCCC3)o2)c1`, the viability was 93.5%.
For `O=C(O)CCCc1nc(-c2ccccc2)no1`, the viability was 91.5%.
For `COCCn1c(SCC(=O)Nc2cccc(OC)c2)nnc1-c1ccc(Cl)cc1`, the viability was 98.5%.
With `CCN1C(=O)Cc2cc(S(=O)(=O)N3CCOCC3)ccc21` the viability was 105%.
Molecule `O=C(Nc1cc(Cl)ccc1Cl)c1noc2c1CCCC2` has a viability of 87.5%.
In the case of `CCCCn1c(SCC(=O)Nc2ccc(OC)cc2)nc2ccc(N3CCOCC3)cc2c1=O`, the viability is reported as 94.5%.
`Cc1ccc(C(=O)N2CCN(C(=O)c3ccc(C)c(C)c3)C(C)C2)cc1C` (stereo not given) showed a viability of 84.5%.
`COc1ccc(C2CC(c3ccccc3)Nc3nc(NC(=O)c4cccs4)nn32)cc1` (stereo not given) showed a viability of 81.5%.
Work on `CC1(CC(=O)O)C(=O)N=C2C=CC=CN21` (stereo not given) yielded a viability of 93%.
Molecule `COC(=O)C(CCCCNC(=O)OCc1ccccc1)NC(=O)CN` (stereo not given) (H-Gly-[ξK](Cbz)-OMe) has a viability of 109%.
`Fc1ccc(C(c2nnnn2Cc2ccco2)N2CCN(C3CCCCC3)CC2)cc1` (stereo not given) gave a viability of 67%.
Molecule `COc1ccccc1-c1cn[nH]c(=S)n1` has a viability of 101%.
`CCOC(=O)C1CCCN(C(=O)c2ccc(CS(=O)(=O)Cc3ccccc3C)o2)C1` (stereo not given) gave a viability of 94.5%.
In the case of `O=c1c2[nH]c3ccccc3c2ncn1CCCn1ccnc1`, the viability is reported as 92%.
With `COc1ccc(S(=O)(=O)N2CCN(C3CCCCCCC3)CC2)cc1` the viability was 87.5%.
For `O=C(CCn1c(=S)[nH]c2ccccc2c1=O)NCC1CCCO1` (stereo not given), the viability was 118%.
`CCC(=O)Nc1ccc(NC(=O)c2cccc(OC)c2)nc1` gave a viability of 94%.
`CN(Cc1ccccc1)C(=O)c1ccc2c(c1)OCO2` showed a viability of 101%.
Molecule `O=C(O)CC1SC(=Nc2cccc(C(F)(F)F)c2)NC1=O` (stereo not given) has a viability of 111%.
With `CCOC(=O)C1=C(C)N=c2s/c(=C\c3cccn3C)c(=O)n2C1c1cccc(OC)c1OC` (stereo not given) the viability was 89%.
In the case of `CC(=O)c1cccc(NC(=O)N2CCCc3ccccc32)c1`, the viability is reported as 105%.
